Test results reported in PubChem BioAssay (NCI).
Compounds without any hit were thinned out: in the full panel of roughly 83,000, 20% have a hit.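 Cell lines were cultured in 96-well plates, exposed to a single compound concentration, and assessed for percent growth 48 hours later.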 A number with no mark means an inactive call. Active and inactive are the calls of the source. Rule for the calls: active = growth percent below 10; inactive = the rest.

Experiments:
Experiment in all cases: NCI-60 one-dose screen, 48 h (100 = growth as untreated, 0 = no growth, -100 = all killed)
Conditions in all cases: 10 µM unless noted
NCI-H23 lung = tested on: NCI-H23 lung
NCI-H226 lung = tested on: NCI-H226 lung
NCI-H322M lung = tested on: NCI-H322M lung
HOP-62 NSCLC = tested on: HOP-62 NSCLC
NCI-H460 lung = tested on: NCI-H460 lung
HOP-92 NSCLC = tested on: HOP-92 NSCLC
NCI-H522 lung = tested on: NCI-H522 lung
A549/ATCC NSCLC = tested on: A549/ATCC NSCLC
786-0 renal = tested on: 786-0 renal
COLO 205 colon = tested on: COLO 205 colon

Row | SMILES | growth (NCI-H23 lung) | growth (NCI-H226 lung) | growth (NCI-H322M lung) | growth (HOP-62 NSCLC) | growth (NCI-H460 lung) | growth (HOP-92 NSCLC) | growth (NCI-H522 lung) | growth (A549/ATCC NSCLC) | growth (786-0 renal) | growth (COLO 205 colon)
1 | CN1C(=O)C2(SCC(C(=O)NCC(=O)OC(C)(C)C)N2C(=O)C2CCCCC2)c2ccccc21 (stereo not given) | 94.4% | 91.6% | 95.3% | 95% | 102% | 85.8% | 80.9% | 95.2% | 94.7% | 99.9%
2 | CCCCOc1c(N)cc(Cl)cc1C(=O)OCCN(CC)CC | 104% | 94.1% | 86% | 91.8% | 108% | 89.6% | 53.1% | 86.5% | 92.8% | 115%
3 | CC1=C[S+](c2ccccc2)c2cccc3cc4ccccc4c1c23 (stereo not given) | 5.3% (active) | -21.7% (active) | 21.5% | -42.6% (active) | -32.6% (active) | -59.6% (active) | -95.7% (active) | -8.79% (active) | -80% (active) | -89.5% (active)
4 | CN1CCN(CC(O)COc2c(Br)c(Br)c(Br)c3c2OC(C)(C)C3)CC1 (stereo not given) | 82.4% | 99.2% | 73% | 16.4% | 23% | -3.44% (active) | 42.6% | 63.6% | 11.8% | -45.3% (active)
5 | Cc1ccc2nc(-c3ccc(-n4on4-c4ccc(/C=C/c5ccc(-n6on6-c6ccc(-c7nc8ccc(C)cc8s7)cc6)cc5S(=O)(=O)O)c(S(=O)(=O)O)c4)cc3)sc2c1 | 105% | 108% | 112% | 121% | 114% | 138% | 117% | 113% | 98.2% | 119%
6 | CC1(C)CC(=O)C2=C(C1)OC1=C(C(=O)CC(C)(C)C1)C2c1ccc(OCc2cn(-c3ccc(F)cc3F)nn2)cc1 | 102% | 88.9% | 105% | 116% | 100% | 107% | 77% | 84.3% | 120% | 101%
7 | O[C@@H]1CCO[C@H](c2ccc3ccccc3c2)C1 | 95.3% | 96.8% | 104% | 99.5% | 107% | 93.1% | 87.9% | 96.7% | 98.7% | 106%
8 | COc1ccc(OC)c(NCC(=O)n2nc(/C=C\c3ccc(O)c(OC)c3)cc2/C=C\c2ccc(O)c(OC)c2)c1 | 19.1% | 29% | 29.5% | 11.8% | 8.27% (active) | 34.5% | -19.3% (active) | 21.4% | -7.3% (active) | -46.8% (active)
9 | c1ccc([Se]CCCN2CCN(CCC[Se]c3ccccc3)CC2)cc1 | 106% | 116% | 121% | 94.5% | 103% | 87.3% | 119% | 108% | 96.4% | 135%
10 | COc1ccc(CNc2nc3ccccc3c3c(=O)c4ccccc4sc23)cc1OC | 80.9% | 75.6% | 80.6% | 79.8% | 63.3% | 42.8% | 77.4% | 61.6% | 76.8% | 79.4%
11 | COc1ccc(NC(=O)COCCOCCNC[C@@H]2C(=O)O[C@H]3[C@H]2CC/C(COC(=O)OC/C2=C/CC[C@@]4(C)O[C@H]4[C@H]4OC(=O)[C@@H](CN(C)C)[C@@H]4CC2)=C\CC[C@@]2(C)O[C@@H]32)c(O)c1C(N)=O | 81.8% | 49.9% | 102% | 93.9% | 96% | -26.6% (active) | -75.7% (active) | 72.9% | -26.1% (active) | -27.9% (active)
12 | CN1CCN(C(=O)/C=C/c2ccc([N+](=O)[O-])o2)CC1 | 98.1% | 110% | 111% | 134% | 91% | 85.9% | 4.39% (active) | 53.8% | 110% | 76.2%
13 | CC(=O)c1ccc2c(c1)C1C=CCC1[C@H](c1cc3c(cc1Br)OCO3)N2 (stereo not given in full) | 27.1% | 22.1% | 64.8% | 32.1% | 7.92% (active) | 16% | -10.7% (active) | 23.4% | 10.9% | -14% (active)
14 | CC(=O)c1cc2c(c(O)c1C)C(=O)C(=O)c1c(O)cccc1-2 | -15.3% (active) | -69.7% (active) | -83.6% (active) | -78.5% (active) | -57.6% (active) | -43.9% (active) | -62.4% (active) | -66.8% (active) | -78.6% (active) | -75.4% (active)
